# “And” between values parts separate entries of the source, which are not always exact repeats. Equal entries are not always repeated. Compounds without any hit were thinned out: in the full panel of roughly 79,000, 15% have a hit. Some compounds were tested as several samples or in several runs, with calls that do not always agree. The source made the active and inactive calls. Cut-off read from the data, not from the text of the source: active = growth inhibition above about 70%; inactive = the rest.
# How the values were obtained:
# [1] = NCI Yeast Anticancer Drug Screen. Data for the rad50 strain (AID 155);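 note: 0% = growth of vehicle-only cultures of the same strain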; conditions: S. cerevisiae rad50 strain growth inhibition; at 50.0 µM; stronger effect = higher value
# Summary of the method: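 Cells are treated with compound, grown, and their growth is then scored against vehicle-only cultures of the same repair-deficient yeast strain.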
# [2] = NCI Yeast Anticancer Drug Screen. Data for the mec2-1 strain (AID 157); conditions: S. cerevisiae mec2-1 strain, at 50.0 µM, stronger effect = higher value
# Summary of the method: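 mec2-1 yeast strain, carrying an alteration in DNA damage repair or cell cycle control, was exposed to compounds; growth inhibition was measured relative to vehicle-treated controls.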
# [3] = NCI Yeast Anticancer Drug Screen. Data for the sgs1 mgt1 strain (AID 161);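 note: 0% = growth of cultures given vehicle only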; conditions: S. cerevisiae sgs1 mgt1 strain, at 50.0 µM, stronger effect = higher value
# Summary of the method: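 This yeast growth screen uses a strain with defined DNA-repair lesions; compound-treated growth is compared with vehicle-treated growth.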
# [4] = NCI Yeast Anticancer Drug Screen. Data for the cln2 rad14 strain (AID 165);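 note: 0% = growth equal to vehicle treated cultures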; conditions: S. cerevisiae cln2 rad14 strain, at 50.0 µM, stronger effect = higher value
# Summary of the method: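 Yeast carrying cln2 and rad14 alterations (cell cycle control and DNA damage repair) were exposed to compounds. Growth inhibition was measured against vehicle-treated controls.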
# [5] = NCI Yeast Anticancer Drug Screen. Data for the bub3 strain (AID 167); conditions: S. cerevisiae bub3 mutant strain, at 50.0 µM, stronger effect = higher value
# Summary of the method: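 Part of a panel of yeast mutants defective in DNA damage repair or cell cycle regulation. Each strain is grown with compound, and inhibition is calculated relative to solvent-treated cultures.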
# [6] = NCI Yeast Anticancer Drug Screen. Data for the mlh1 rad18 strain (AID 175); conditions: S. cerevisiae mlh1 rad18 strain growth inhibition; at 50.0 µM; stronger effect = higher value
# Summary of the method: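 Growth inhibition of the yeast strain was measured after compound exposure and expressed relative to vehicle-treated controls. The strain carries defined defects in DNA damage repair.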
Structure (SMILES),growth inhibition [1],growth inhibition [2],growth inhibition [3],growth inhibition [4],growth inhibition [5],growth inhibition [6]
COc1ccc(C(C)=O)cc1OC,-0.95% (inactive) and 6.35% (inactive),-7.9% (inactive) and -3.4% (inactive),-1.4% (inactive) and -3.3% (inactive),2.75% (inactive) and -6.5% (inactive),3.25% (inactive) and 2.6% (inactive),-4.15% (inactive) and 1.65% (inactive)
COc1ccc2c(=O)oc3c(OC)cc(CCN(C)C)c4c(=O)oc1c2c34,62.9% (inactive) and -8.15% (inactive),-0.55% (inactive) and -23.4% (inactive),0.35% (inactive) and -57.6% (inactive),4.3% (inactive) and -24.4% (inactive),20.2% (inactive) and -43.8% (inactive),25.4% (inactive) and -30.3% (inactive)
CN(C)CC1CCCCC(CN(C)C)C1=O (stereo not given),-23.1% (inactive) and -15.7% (inactive),-5.8% (inactive) and 2.95% (inactive),-14.8% (inactive) and -8.7% (inactive),4.4% (inactive) and -52.7% (inactive),-11.8% (inactive) and 7.95% (inactive),-13.6% (inactive) and -8.7% (inactive)
Cc1cccc(OC(=O)Cc2ccccc2)c1,-17.1% (inactive) and -34.1% (inactive),-14.6% (inactive) and -8.2% (inactive),-6.1% (inactive) and -8.35% (inactive),-9.45% (inactive) and -38% (inactive),13.6% (inactive) and -12.9% (inactive),-16.2% (inactive) and -8% (inactive)
CC(=O)Nc1cc(NC(C)=O)c2ccccc2c1O,-2.65% (inactive) and 4.1% (inactive),22% (inactive) and 5.85% (inactive),13.2% (inactive) and 8% (inactive),6.05% (inactive) and 25.1% (inactive),18.9% (inactive) and 14.3% (inactive),2.7% (inactive) and 6.75% (inactive)
O=[N+]([O-])c1ccccc1S(=O)(=O)Oc1ccccc1,10.1% (inactive) and 54.7% (inactive),2.5% (inactive) and -9.2% (inactive),5.45% (inactive) and 46.3% (inactive),-12.9% (inactive) and 1% (inactive),-8.65% (inactive) and -14.5% (inactive),5.25% (inactive) and 32.4% (inactive)
C/C(=N\NC(N)=O)c1ccc(Cl)cc1,27.9% (inactive) and 9.05% (inactive),10.8% (inactive) and -3.65% (inactive),2% (inactive) and -6.25% (inactive),9.6% (inactive) and -8.65% (inactive),-4.15% (inactive) and 6% (inactive),7.3% (inactive) and 10.7% (inactive)
C/C=C/C=C/c1cc2cc3c(c(O)c2c(=O)[nH]1)C1(CC3)C(O)=c2c(=O)c3c(=O)cc(OC)c(=O)c=3c(=O)c2=C1O (stereo not given),86.8% (active) and 80.7% (active),89.8% (active) and 74.3% (active),88.7% (active) and 75.2% (active),81.8% (active) and 60% (inactive),83% (active) and 80.5% (active),78.6% (active)
CC(=O)OC1COC(N2CCc3ccccc32)C(OC(C)=O)C1OC(C)=O (stereo not given),-16.2% (inactive) and -19% (inactive),-2.95% (inactive) and -28% (inactive),-33% (inactive) and -34.4% (inactive),-6.75% (inactive) and -2.5% (inactive),-27.7% (inactive) and -17.9% (inactive),-25.2% (inactive) and -33.2% (inactive)
CC(=O)OCC1OC(n2c(-c3ccccc3)cc(-c3ccccc3)c(C#N)c2=O)C(OC(C)=O)C(OC(C)=O)C1OC(C)=O (stereo not given),-14.3% (inactive) and -1.45% (inactive),-3.7% (inactive) and 6.6% (inactive),1.8% (inactive) and 3.45% (inactive),23.6% (inactive) and 0.7% (inactive),5.4% (inactive) and 3.9% (inactive),16% (inactive) and -2.25% (inactive)
C1CCC(N2CN(C3CCCCC3)C2)CC1,7.7% (inactive) and 0.05% (inactive),-11.9% (inactive) and 0.5% (inactive),-17.1% (inactive) and -8.8% (inactive),-14.5% (inactive) and 10.3% (inactive),-8.85% (inactive) and -19.4% (inactive),-31.8% (inactive) and 18% (inactive)
O=c1cc2oc3cc(O)c(O)cc3c(-c3ccccc3)c-2cc1O,-4.25% (inactive) and 15.2% (inactive),-16.1% (inactive) and 32.5% (inactive),-3.15% (inactive) and 25.9% (inactive),-5.9% (inactive) and -23.8% (inactive),-10.2% (inactive) and 15.9% (inactive),-4.15% (inactive) and 34.9% (inactive)
CN1C/C(=C\c2ccccc2[N+](=O)[O-])C(=O)/C(=C/c2ccccc2[N+](=O)[O-])C1,-3.7% (inactive) and -14.4% (inactive),14.9% (inactive) and 28.8% (inactive),25.6% (inactive) and -49% (inactive),4.85% (inactive) and -8.9% (inactive),13.7% (inactive) and 21.4% (inactive),16.8% (inactive) and -29.1% (inactive)
NCCC(=O)c1ccccc1,-8.25% (inactive) and 0.05% (inactive),-4.2% (inactive) and 6.2% (inactive),-14.6% (inactive) and -1.4% (inactive),-17.4% (inactive) and 7.65% (inactive),-19.5% (inactive) and 7.95% (inactive),-2.7% (inactive) and 25.3% (inactive)
N#CC(Cc1ccccc1)c1ccccc1 (stereo not given),-65.7% (inactive) and 17.2% (inactive),-12.5% (inactive) and 11.1% (inactive),-18.1% (inactive) and 29.8% (inactive),-24.8% (inactive) and 1.75% (inactive),0.45% (inactive) and -5% (inactive),3.45% (inactive) and 6.45% (inactive)
O=C(O)CSc1ccccc1C(=O)O,-1.35% (inactive) and -7.9% (inactive),-11.9% (inactive) and -40.9% (inactive),1.6% (inactive) and -35.4% (inactive),-27.9% (inactive) and 22.3% (inactive),6.15% (inactive) and -33.8% (inactive),-17.9% (inactive) and -4.25% (inactive)
COc1ccc2c(c1)CCC1C[C@@H]3C[C@]21C=CC3=O (stereo not given in full),11.8% (inactive) and -3.5% (inactive),-11.8% (inactive) and -6.75% (inactive),0.75% (inactive) and 14.9% (inactive),9.6% (inactive) and 8.05% (inactive),24% (inactive) and 19.4% (inactive),5.15% (inactive) and 11.7% (inactive)
Nc1ccc2ccc(O)cc2c1,24.8% (inactive) and 29.8% (inactive),-0.5% (inactive) and 8.5% (inactive),24.9% (inactive) and 16.8% (inactive),21.8% (inactive) and -22.2% (inactive),13.6% (inactive) and 25.8% (inactive),19% (inactive) and 24.6% (inactive)
CCCCCCCCCCCCCCCC[N+](C)(C)CCOC(C)=O,99.2% (active) and 99% (active),99.5% (active),99.5% (active),98.9% (active) and 98.8% (active),99.2% (active) and 99.3% (active),99.5% (active) and 99.4% (active)
CC1(C)CC(=O)CC(=O)C1,25.2% (inactive) and 10.2% (inactive),12.8% (inactive) and 3.15% (inactive),-9.3% (inactive) and 4.6% (inactive),18.8% (inactive) and 0.85% (inactive),2.55% (inactive) and 6.75% (inactive),18.6% (inactive) and 6.8% (inactive)
